Compound activity deposited in PubChem by The Scripps Research Institute Molecular Screening Center.
Sampled rows, rich in hits. Any-hit rate of the full collection: about 2.4%.
CHRM1 PAM = positive allosteric modulators of human M1 muscarinic receptor | CHO-K1 hM1, Fluo-8 calcium fluorescence, ACh EC20; 0% = ACh EC20, 100% = maximal ACh | actives 0.088% (n = 360,000) | P11229 | activation, % at 3 µM; in the data active means activation above about 19%, passing the limit was not always enough
Target sequence (P11229 whole entry, looked up): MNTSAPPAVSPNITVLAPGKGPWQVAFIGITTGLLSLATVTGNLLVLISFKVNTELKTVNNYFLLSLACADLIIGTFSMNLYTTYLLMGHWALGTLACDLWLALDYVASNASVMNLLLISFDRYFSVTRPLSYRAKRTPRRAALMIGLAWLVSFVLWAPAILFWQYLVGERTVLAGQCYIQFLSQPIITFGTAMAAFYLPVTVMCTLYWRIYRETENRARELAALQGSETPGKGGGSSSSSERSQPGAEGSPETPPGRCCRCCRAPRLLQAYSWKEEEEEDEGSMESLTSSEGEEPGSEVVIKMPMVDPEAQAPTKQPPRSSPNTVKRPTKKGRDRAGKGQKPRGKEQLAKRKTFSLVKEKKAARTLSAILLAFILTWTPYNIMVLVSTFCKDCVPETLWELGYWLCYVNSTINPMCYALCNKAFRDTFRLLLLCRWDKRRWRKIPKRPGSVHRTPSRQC
CHO-K1 Ca ag = counter-screen for M1 agonists: effect in parental CHO-K1 cells; activation, % at 3 µM; actives 0.48% (n = 360,000); Fluo-8 calcium fluorescence; scaled to maximal ATP response, vehicle zero; in the data active means activation above about 15%;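 further: untransfected CHO-K1 host cells lacking M1 receptor as counterscreen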
M1 antag = blocks human M1 muscarinic receptor; actives 1.3% (n = 360,000); P11229; AID 588852; CHO-K1 hM1, Fluo-8 calcium fluorescence, ACh EC80 antagonist; inhibition, % at 3 µM;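 active means percent inhibition above its own plate's cutoff, namely the mean of that plate's compound wells plus 3 SD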;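 further: peak over basal fluorescence ratio during 140 s after agonist addition; 0% = ACh EC80 plus DMSO and 100% = DMSO alone without agonist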
M1 PAM parental = nonselective activator or artifact in parental CHO-K1 calcium assay; actives 0.02% (n = 360,000); activation, % at 3 µM; ATP EC20, Fluo-8 calcium fluorescence; 0% at ATP EC20, 100% at ATP max;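 active means activation above the run cutoff, the mean activation of all test compounds plus 3 SD, cut at about 40% in these data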;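 further: peak over basal fluorescence ratio in a 140 s read after ATP addition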
CHO-K1 Ca antag = counter-screen for M1 antagonists: effect in parental CHO-K1 cells; actives 0.6% (n = 360,000); inhibition, % at 3 µM; AID 602250; ATP-induced calcium, Fluo-8 fluorescence;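 active means inhibition above a per-plate cutoff, the plate's mean sample inhibition plus 3 SD, cut at about 24% in these data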;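 further: 0% = DMSO plus EC80 ATP and 100% = DMSO alone without ATP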
CHRM1 agonist = activates human CHRM1 receptor; activation, % at 3 µM; actives 0.33% (n = 360,000); CHO-K1 hM1, Fluo-8 calcium fluorescence, agonist mode; 0% DMSO, 100% acetylcholine EC100; P11229; AID 588814;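 active means activation above the run's mean compound activation plus 3 SD, cut at about 16% in these data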;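 further: peak over basal fluorescence ratio within a 140 s kinetic read after compound addition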
Numbers without * were called inactive; . = no result given.

SMILES | CHRM1 PAM | CHO-K1 Ca ag | M1 antag | M1 PAM parental | CHO-K1 Ca antag | CHRM1 agonist
COc1ccc(C2=NS(=O)(=O)N(C)C(C(=O)NCc3ccccc3)=C2)cc1OC | 0.8 | 4.0 | -12.3 | 23.2 | -9.8 | 3.1
Cc1ccc(S(=O)(=O)N2CCN(C(=O)COC(=O)CCOc3ccc(C(C)(C)C)cc3)CC2)cc1 | -10.8 | 7.5 | 34.3* | -5.8 | -3.2 | 2.6
Cc1nc2ccc(NS(=O)(=O)c3c(F)cc(F)cc3Br)cc2s1 | -15.4 | 10.4 | 37.2* | -21.1 | 1.2 | -1.4
CC1(C(=O)NS(=O)(=O)c2ccc(F)cc2F)CCN1C(=O)CC1CCCC1 (stereo not given) | 4.8 | 0.6 | -9.7 | 19.6 | -17.1 | -0.8
CCCCCCCCNc1ncnc2ccccc12 | -10.8 | 11.2 | 28.6* | -6.2 | 39.3* | -2.0
CC1(C)C(=O)Nc2ccccc2N1C(=O)COC(=O)c1cc(S(C)(=O)=O)ccc1Cl | 6.0 | 1.6 | -5.1 | -10.0 | -12.9 | -1.1
S=c1[nH]nc(CN2CCCCC2)n1Cc1ccccc1 | -23.5 | 0.3 | 42.6* | 9.4 | -5.4 | -7.2
Cc1cc(C(=O)CS(=O)(=O)c2ccc(F)cc2)cc(C)c1O | -3.5 | 1.8 | 8.3 | -3.4 | -4.6 | 0.3
CCOC(=O)N1CCN(C(=O)c2ccc3c(=O)n(CCc4ccccc4)c(=O)[nH]c3c2)CC1 | -18.9 | 0.8 | 48.9* | 14.0 | -5.3 | -2.0
O=C1NC[C@@H](c2ccccc2)OC(=O)[C@H](Cc2ccc(F)cc2)C/C=C\C[C@H]1CC(=O)N(CCO)Cc1ccccc1 | -8.1 | 4.6 | 16.4 | -13.1 | 10.3 | -6.2
O=C1NC2(CCCC2)C(=O)N1CC(=O)N(Cc1ccccc1)c1ccccc1 | -0.8 | 0.4 | 10.8 | -21.6 | 14.1 | -4.6
O=C(O)C1CC=CCC1C(=O)NCc1ccc(Cl)c(Cl)c1 (stereo not given) | 8.0 | 2.1 | -4.5 | 5.9 | -1.7 | -3.3
CC1C(=O)N(Cc2cn(CCC3OCCCO3)nn2)CCS(=O)(=O)N1Cc1ccc(-c2ccc(F)cc2)cc1 (stereo not given) | -7.4 | 5.4 | 0.8 | 6.1 | 1.3 | -3.4
Cc1cc(=O)n2c3ccccc3n(CC(O)CN3CCN(Cc4ccccc4)CC3)c2c1C#N (stereo not given) | -21.9 | 3.3 | 45.3* | -0.3 | 4.1 | -5.6
COc1ccccc1CCc1nnc(CCC(=O)N(C)Cc2cccc3cnccc23)o1 | -9.0 | 0.3 | 15.6 | -16.1 | 25.3* | -7.4
Cc1ccc(C2(c3noc(CN(C)Cc4ccccn4)n3)CCCC2)cc1 | -23.1 | 3.0 | 38.2* | 14.3 | 2.0 | -6.7
CC(C)(C#CC(O)(c1ccccc1)c1ccccc1)N1CCCCC1 | -28.8 | 0.7 | 92.9* | 21.0 | -10.9 | -8.7
Cc1c(N2C(=O)c3ccc(Br)cc3C2=O)c(=O)n(-c2ccccc2)n1C | -18.5 | 0.1 | 73.8* | 14.0 | -1.8 | -2.9
CC(C)n1nnnc1SCC(=O)N(C)C1CCS(=O)(=O)C1 (stereo not given) | 3.8 | 0.6 | -5.4 | 17.8 | -14.1 | -1.9
CC[C@@H](NS(=O)(=O)c1ccc(C)cc1)C(=O)Oc1ccc2c3c(c(=O)oc2c1)CCC3 | -10.3 | 12.4 | -0.9 | -4.7 | 3.1 | -5.8
Cc1ccc2nc(NC(=O)C3CCN(S(=O)(=O)c4cc([N+](=O)[O-])ccc4Cl)CC3)sc2c1 | -16.9 | 4.6 | 28.2 | 13.2 | 25.2* | -8.8
CC1CCN(CC(=O)N2CCCc3c2c(=O)oc2ccc(OCc4ccccc4)cc32)CC1 | -23.3 | -0.7 | 48.9* | 17.2 | -0.9 | -5.7
COc1ccc(NC(=O)CNC(=O)c2nn(-c3ccc(OC)c(OC)c3)c(=O)c3ccccc23)c(OC)c1 | 3.0 | 7.3 | 1.0 | 1.4 | -6.8 | -0.4
O=C1/C(=C\c2cc([N+](=O)[O-])ccc2O)SC(=S)N1Cc1ccc(Cl)cc1 | -12.7 | 6.6 | 36.4* | -5.9 | 6.7 | 23.5*
COc1ccc(Cl)cc1NC(=O)NC(C)c1ccncc1 (stereo not given) | 9.7 | -0.3 | -2.2 | -6.8 | 28.5* | -4.7
SMILES | CHRM1 PAM | CHO-K1 Ca ag | M1 antag | M1 PAM parental | CHO-K1 Ca antag | CHRM1 agonist
CCCCOCCCNC(=O)C[C@@H]1C[C@@]2(C(=O)OC)CCCCC=C2N(Cc2cccc3ccccc23)C1=O | . | 2.5 | . | -5.5 | -9.1 | .
CCCCCc1ccc(OCCOCCn2c[n+](C)c3ccccc32)c(CCCCC)c1 | -30.5 | 0.3 | 79.3* | 17.8 | 10.4 | 3.0
CCOC(=O)c1csc(N)n1 | 9.2 | 3.2 | -10.5 | 17.9 | -8.9 | -5.2
CCC1CCCCN1CCCNC(=O)CNC(=O)c1nn(-c2ccc(OC)c(Cl)c2)c(=O)c2ccccc12 (stereo not given) | -30.4 | 0.1 | 48.8* | 14.6 | -2.1 | -12.8
COCCCN1C(=O)C(CC(=O)NCc2cccs2)CC(C(=O)N2CCCCCC2)=C1C (stereo not given) | . | 1.1 | . | 16.4 | -19.1 | .
Cc1ccc(NC(=S)NC(=O)c2ccc(-c3ccc(Cl)cc3)o2)c(O)c1 | 6.3 | 0.5 | -7.6 | 17.5 | -10.5 | -6.8
N#Cc1c(C(F)(F)F)cc(-c2ccco2)nc1SCc1ccncc1 | -2.9 | 12.8 | 12.2 | 0.7 | 4.3 | 7.8
Cc1ccccc1S(=O)(=O)Cc1ccc(C(=O)NCCN(Cc2ccccc2)C(C)C)o1 | -14.7 | 0.6 | 32.6 | 1.7 | -11.2 | -4.9
COc1ccccc1C(=O)NCCNc1ccc([N+](=O)[O-])cc1Cl | -9.5 | 0.8 | 17.8 | -7.6 | 19.9 | -4.3
C=CCC1(CC=C)CCCN1C(=O)c1cc(COc2cncc(Cl)c2)on1 | -13.2 | 10.3 | 40.0* | 1.0 | 21.8 | -0.8
O=C(NC(=S)NNC(=O)c1cccs1)c1ccccc1 | -3.6 | 0.1 | 19.0 | -12.9 | 1.5 | 0.4
CC(C)C(C(=O)N1CCN(Cc2ccccc2)CC1)c1ccccc1 (stereo not given) | -28.3 | 1.8 | 89.0* | 3.5 | 1.0 | -7.7
CCOC(=O)C1=C(COC(=O)COc2ccc(C(C)=O)cc2)NC(=O)NC1C (stereo not given) | -1.8 | 5.4 | -2.1 | -14.7 | 1.7 | 0.6
O=C(CC[C@H]1O[C@@H](n2cnc3c(NC(=O)c4ccccc4)ncnc32)[C@H](O)[C@@H]1O)NCC(F)(F)F | 2.9 | 0.7 | -0.9 | 10.1 | 9.9 | -5.2
COc1ccc(S(=O)(=O)N2CCOCC2)cc1NC(=O)COC(=O)C1COc2ccccc2O1 (stereo not given) | 7.4 | 0.6 | -7.2 | 8.1 | -0.4 | -4.7
N/C(=N\OC(=O)Cc1ccc(-c2ccccc2)cc1)c1ccccn1 | 5.7 | 0.6 | -8.5 | -2.5 | 9.0 | -2.8
O=C(Nc1ccn(CCCN2CCN(c3ccccc3)CC2)c(=O)n1)OCc1ccccc1 | -8.9 | 2.2 | -0.1 | 10.9 | -8.0 | -1.7
Cc1cc(C)n2nc(SCC(=O)NC3CCCC(C)C3C)nc2n1 (stereo not given) | 24.1 | 0.4 | -1.8 | -8.6 | 2.1 | 9.3
COc1cc(CN2C[C@@H](CO)O[C@@H](n3cnc4c(NC5CCC5)ncnc43)C2)cc(OC)c1OC | 5.1 | 0.1 | -7.9 | 32.0 | -9.4 | 3.4
O=C(c1ccc([N+](=O)[O-])o1)N(Cc1nnc(-c2ccccc2Cl)o1)C1CC1 | -9.8 | 0.4 | 27.1* | -10.7 | 13.7 | -8.6
O=S(=O)(c1ccccc1)N1CCC(O)(CSc2ccc(Cl)cc2)CC1 | -6.8 | 5.9 | 27.4 | -15.7 | 28.9* | 1.3
COc1ccc(NC2=NCC(Cc3ccc(Br)cc3)S2)cc1 (stereo not given) | -26.1 | 9.3 | 79.0* | 23.4 | -4.4 | -9.6
